# In the supplement of paper PMC8285479:
# Where a name gives a salt, the structure may show the parent alone. ± gives the standard deviation of the averaged measurements. Whole data set: some 1,900 compounds, median “normalised cell viability (NPI; 0 = phenylarsine oxide control, 1 = DMSO control)” near 1, cut for the lowest 2% near 0.039. Shown is part of a subset that was picked to be rich in the lowest values.
# Tested on: NCI-H1944
# Test: normalised cell viability (NPI; 0 = phenylarsine oxide control, 1 = DMSO control) (fraction of DMSO control); NCI-H1944 is a non-small cell lung cancer line; higher = more viable cells (less compound toxicity)
# Settings: 6 days
# [1] = glucocorticoid arm: hydrocortisone 2.75 uM co-treatment, compound 1 µM
# [2] = glucocorticoid arm: hydrocortisone 2.75 uM co-treatment, compound 5 µM
# [3] = glucocorticoid arm: hydrocortisone 2.75 uM pre-treated 2 days and continued, compound 1 µM
# [4] = glucocorticoid arm: hydrocortisone 2.75 uM pre-treated 2 days and continued, compound 5 µM
# [5] = glucocorticoid arm: vehicle, compound 1 µM
# [6] = glucocorticoid arm: vehicle, compound 5 µM
# 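Also: CTB read-out in 384-well plates, triplicate wells, NPI normalised per plate against 1 µM phenylarsine oxide (0) and 0.1% DMSO (1) controls.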
SMILES,normalised cell viability [1],normalised cell viability [2],normalised cell viability [3],normalised cell viability [4],normalised cell viability [5],normalised cell viability [6]
CN1CCN(c2ccc([N+](=O)[O-])c3no[n+]([O-])c23)CC1,0.984 ± 0.015,1.04 ± 0.011,0.993 ± 0.0076,1.01 ± 0.01,0.984 ± 0.011,0.988 ± 0.01
O=c1[nH]c2ccc(Cl)cc2c(N[C@@H]2CN3CCC2CC3)c1-c1nc2ccccc2[nH]1,0.43 ± 0.0081,0.0244 ± 0.0034,0.717 ± 0.02,0.0576 ± 0.015,0.0195 ± 0.0053,0.00294 ± 0.0014
O=C(N[C@H]1CN2CCC1CC2)c1ccc(Cl)cc1,1.02 ± 0.01,1.01 ± 0.022,1.023 ± 0.0058,1.02 ± 0.015,0.998 ± 0.0035,1.013 ± 0.0058
C[C@@]12N[C@@H](Cc3ccccc31)c1ccccc12 [(-)-MK 801 Maleate],1.023 ± 0.0058,1.02,1.02 ± 0.011,1.03 ± 0.015,1.01,1.01
C[C@@]12N[C@@H](Cc3ccccc31)c1ccccc12 [(-)-MK-801 hydrogen maleate],1.01 ± 0.01,1.02 ± 0.026,1.013 ± 0.0058,1.05 ± 0.094,0.992 ± 0.0092,1 ± 0.017
CC1Cc2cc3c(cc2C(c2ccc(N)cc2)=NN1)OCO3 (configuration not stated),1.01 ± 0.01,1.02 ± 0.021,1.01,1.01 ± 0.037,0.9943 ± 0.0035,0.9943 ± 0.006
COc1ccc2c(c1)[C@@]13CCCC[C@H]1[C@@H](C2)NCC3 [3-Methoxymorphinan hydrochloride],1.013 ± 0.0058,0.989 ± 0.03,1.02 ± 0.015,1.06 ± 0.058,1.003 ± 0.0058,1.01 ± 0.01
CC1(C(=O)O)C2CCC(O2)C1(C)C(=O)O (configuration not stated) [Cantharidic Acid],0.983 ± 0.016,0.0223 ± 0.0017,1.06 ± 0.015,0.137 ± 0.087,0.965 ± 0.025,0.0108 ± 0.0036
O=C(O)[C@@H]1[C@H](C(=O)O)[C@H]2CC[C@@H]1O2 [Endothall],1.01 ± 0.01,1.05 ± 0.01,1.007 ± 0.0058,1.07 ± 0.015,0.9967 ± 0.0025,1.007 ± 0.0058
C[C@@H]1O[C@H](C[N+](C)(C)C)C[C@H]1O (racemic) [(±)-Muscarine chloride],1.02 ± 0.011,1.03 ± 0.035,1.01 ± 0.015,1.05 ± 0.085,0.9963 ± 0.0047,1 ± 0.014
OC1CCCCC1N1CCC(c2ccccc2)CC1 (racemic) [(±)-Vesamicol hydrochloride],0.9747 ± 0.0049,0.91 ± 0.021,0.875 ± 0.21,0.978 ± 0.022,0.9897 ± 0.0025,0.9897 ± 0.0076
CC[C@@]1(O)C(=O)OCc2c1cc1n(c2=O)Cc2cc3ccccc3nc2-1 [(S)-(+)-Camptothecin],0.066 ± 0.014,0.00107 ± 0.0017,0.328 ± 0.025,0.0202 ± 0.0036,0.0279 ± 0.0022,-0.000721 ± 0.0022
Cc1ccccc1-n1c(Cn2cnc3c(N)ncnc32)nc2cccc(C)c2c1=O,1.003 ± 0.0058,1.02 ± 0.028,1 ± 0.015,1.02 ± 0.031,1 ± 0.017,1.01 ± 0.011
C=CCN1CC[C@]23CCCC[C@H]2[C@H]1Cc1ccc(O)cc13 [Levallorphan tartrate],1 ± 0.0089,1 ± 0.023,1.003 ± 0.0058,1.06 ± 0.064,0.9917 ± 0.0025,0.863 ± 0.23
N=C(NCCC[C@H](N)C(=O)O)N[N+](=O)[O-] [NG-Nitro-L-arginine],1.003 ± 0.0058,1.01 ± 0.022,1.01 ± 0.017,0.86 ± 0.24,1 ± 0.012,1.001 ± 0.0085
C=CCN1CCc2cccc3c2[C@H]1Cc1ccc(O)c(O)c1-3 [R(-)-N-Allylnorapomorphine hydrobromide],0.992 ± 0.0052,0.949 ± 0.0089,0.988 ± 0.011,0.968 ± 0.02,0.9917 ± 0.0042,0.9757 ± 0.0015

SMILES,normalised cell viability [1],normalised cell viability [2],normalised cell viability [3],normalised cell viability [4],normalised cell viability [5],normalised cell viability [6]
CNc1ccc2oc(C[C@H]3O[C@@]4(CC[C@H]3C)O[C@H]([C@H](C)C(=O)c3ccc[nH]3)[C@H](C)C[C@H]4C)nc2c1C(=O)O [Calcimycin],0.909 ± 0.018,0.0265 ± 0.002,1.01 ± 0.013,0.0205 ± 0.0037,0.91 ± 0.036,0.0377 ± 0.014
NC(CCCCCP(=O)(O)O)C(=O)O (racemic) [(±)-2-Amino-7-phosphonoheptanoic acid],0.98 ± 0.012,0.9763 ± 0.0025,0.9903 ± 0.005,0.97 ± 0.013,0.9873 ± 0.004,0.972 ± 0.0072
COc1cc(C(O)CN)ccc1O (racemic) [(±)-Normetanephrine hydrochloride],0.9973 ± 0.0025,1.01 ± 0.021,1.01 ± 0.01,0.867 ± 0.27,0.9953 ± 0.0045,1 ± 0.016
C[C@H]1OC[C@@H](C[N+](C)(C)C)O1 [(+)-cis-Dioxolane],1.017 ± 0.0058,1.02 ± 0.01,1 ± 0.018,1.04 ± 0.081,1.01 ± 0.01,1.006 ± 0.0063
COc1ccc2c3c1O[C@H]1C(=O)CC[C@@]4(O)C(C2)N(CC2CC2)CCC314 (some centres not stated) [3-Methoxynaltrexone hydrochloride],0.9917 ± 0.0068,0.99 ± 0.018,0.985 ± 0.013,1.02 ± 0.07,0.9977 ± 0.0025,0.998 ± 0.013
c1ccc(C2(c3ccccc3)CC2C2=NCCN2)cc1 (configuration not stated) [Cibenzoline succinate],0.992 ± 0.013,0.994 ± 0.027,1.003 ± 0.0058,1.02 ± 0.078,1.007 ± 0.0058,1.01 ± 0.01
CN1CCCCC1Cn1cc(C(=O)c2cc([N+](=O)[O-])ccc2I)c2ccccc21 (configuration not stated),1.02 ± 0.015,0.99 ± 0.026,1.04 ± 0.01,1.01 ± 0.029,1.013 ± 0.0058,1.001 ± 0.0081
CCCN1CC[C@@H]2c3cc(O)ccc3CC[C@@H]21 (racemic) [cis(+/-)-8-OH-PBZI hydrobromide],0.993 ± 0.011,0.975 ± 0.021,1.01,1.02 ± 0.092,0.9937 ± 0.0071,1.007 ± 0.0058
C[C@H]1CNCCc2ccc(Cl)cc21 [Lorcaserin HCl],1.003 ± 0.0064,1.02 ± 0.029,1 ± 0.019,1.02 ± 0.029,1.003 ± 0.0061,0.998 ± 0.0035
N[C@@H](Cn1ccc(=O)[nH]c1=O)C(=O)O [S(-)-Willardiine],1.007 ± 0.0058,1.023 ± 0.0058,0.847 ± 0.28,1.02 ± 0.015,1.002 ± 0.007,1.007 ± 0.0058
c1ccc2c(c1)[I+]c1ccccc1-2 [Diphenyleneiodonium chloride],0.45 ± 0.015,0.0556 ± 0.0019,0.649 ± 0.014,0.0883 ± 0.044,0.232 ± 0.015,0.00555 ± 0.0077
CN1CC[C@]2(CCN3CCc4c(oc5ccccc45)[C@@H]3C2)N(C)C1=O,1.003 ± 0.0058,0.974 ± 0.015,1.01,0.889 ± 0.24,1.013 ± 0.0058,1.02 ± 0.015
CCN(CC)C(=O)N[C@H]1C[C@@H]2c3cccc4[nH]cc(c34)C[C@H]2N(C)C1 [S(+)-Terguride],0.989 ± 0.011,1.01 ± 0.02,0.79 ± 0.37,0.996 ± 0.016,0.9953 ± 0.0015,0.993 ± 0.0056
CCCn1c(C)c(C(=O)c2cccc3ccccc23)c2ccccc21,1.001 ± 0.0083,1.03 ± 0.023,1.007 ± 0.0058,1.06 ± 0.09,0.9977 ± 0.004,1.01 ± 0.023
"Cc1c(C(=O)c2cccc3ccccc23)c2cccc3c2n1[C@H](CN1CCOCC1)CO3 [( R)-(+)-WIN 55,212-2 mesylate]",1.004 ± 0.01,0.0209 ± 0.0039,1.01 ± 0.029,0.016 ± 0.002,1.013 ± 0.0058,0.00693 ± 0.00096
CCC(=O)CCCCC[C@@H]1NC(=O)[C@H]2CCCCN2C(=O)[C@H]([C@@H](C)CC)NC(=O)[C@H](Cc2cn(OC)c3ccccc23)NC1=O [Apicidin],0.387 ± 0.16,0.954 ± 0.041,0.644 ± 0.15,0.983 ± 0.03,0.0476 ± 0.028,0.96 ± 0.022
